Data: PubChem BioAssay AID1159580 (chemical genetic matrix, 2015)
Out of some 5,500 compounds screened, about 2,000 (36%) were called active. Another 18% or so got no clear call; they are omitted. Cut-off read from the data, not from the text of the source: active = normalized growth mostly below about 0.91 (no sharp cut-off); inconclusive = no clear call, values can overlap the other calls; inactive = mostly above about 0.92. The list shows a part of the results.

Test: chemical genetic growth profiling, strain panel (AID 1159580);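 note: tested at 20 µM; growth read once vehicle control cultures reached saturation at 30 °C; 1 = growth at the plate median or of vehicle wells; lower values mean less growth of the strain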
Details: S. cerevisiae deletion strains, growth OD
[1] = locus YJR075W, strain HOC1, stronger effect = lower value
[2] = locus YMR307W, strain GAS1, stronger effect = lower value
[3] = locus YNL322C, strain KRE1, stronger effect = lower value

Measured: normalized growth

COC(=O)C(O)[C@H]1C(C)(C)[C@@H](OC(C)=O)[C@@H]2CC3=C4CC(=O)O[C@@H](c5ccoc5)[C@]4(C)CCC3[C@@]1(C)C2=O (stereo not given in full)
inactive: locus YBR021W, strain FUR4, stronger effect = lower value 0.99 | locus YBR229C, strain ROT2, stronger effect = lower value 0.996 | locus YCL029C, strain bik1, stronger effect = lower value 1.02 | locus YDL035C, strain GPR1, stronger effect = lower value 0.994 | locus YDL074C, strain BRE1, stronger effect = lower value 0.941 | locus YDL101C, strain DUN1, stronger effect = lower value 1.01 | locus YDL185W, strain tfp1, stronger effect = lower value 1.01 | locus YDL192W, strain arf1, stronger effect = lower value 0.986 | locus YDR101C, strain arx1, stronger effect = lower value 1.01 | locus YDR162C, strain NBP2, stronger effect = lower value 0.963 | locus YDR318W, strain mcm21, stronger effect = lower value 0.989 | locus YDR388W, stronger effect = lower value 1 | locus YDR502C, strain sam2, stronger effect = lower value 1 | locus YER110C, stronger effect = lower value 1 | locus YER155C, strain BEM2, stronger effect = lower value 1.01 | locus YER167W, strain BCK2, stronger effect = lower value 0.986 | locus YGL078C, strain dbp3, stronger effect = lower value 1.01 | locus YGL086W, strain mad1, stronger effect = lower value 0.979 | locus YGL248W, strain PDE1, stronger effect = lower value 0.992 | locus YGR135W, strain pre9, stronger effect = lower value 0.97 | locus YGR252W, strain gcn5, stronger effect = lower value 0.989 | locus YHR079C, strain IRE1 (second series), stronger effect = lower value 1 | locus YHR094C, strain hxt1, stronger effect = lower value 1 | locus YHR129C, strain ARP1, stronger effect = lower value 0.989 | locus YHR200W, strain rpn10, stronger effect = lower value 1 | locus YIL066C, strain RNR3, stronger effect = lower value 0.981 | locus YIL073C, strain SPO22, stronger effect = lower value 1 | locus YIL125W, strain kgd1, stronger effect = lower value 1.01 | locus YIR030C, strain dcg1, stronger effect = lower value 1.01 | locus YJL095W, strain BCK1, stronger effect = lower value 0.915 | locus YJL134W, strain LCB3, stronger effect = lower value 0.995 | locus YJL168C, strain set2, stronger effect = lower value 0.995 | locus YJL187C, strain SWE1 (second series), stronger effect = lower value 0.993 | locus YJR043C, strain POL32, stronger effect = lower value 1.02 | [1] 0.995 | locus YKL009W, strain mrt4, stronger effect = lower value 1.01 | locus YKL068W, stronger effect = lower value 1 | locus YKL085W, strain MDH1 (second series), stronger effect = lower value 0.995 | locus YKL085W, strain MDH1, stronger effect = lower value 0.995 | locus YKL190W, strain CNB1, stronger effect = lower value 0.998 | locus YKR001C, strain vps1, stronger effect = lower value 0.977 | locus YLR039C, strain RIC1, stronger effect = lower value 0.764 | locus YLR058C, strain SHM2, stronger effect = lower value 0.99 | locus YLR102C, strain apc9, stronger effect = lower value 0.993 | locus YLR262C, strain YPT6, stronger effect = lower value 0.805 | locus YLR268W, strain sec22, stronger effect = lower value 0.983 | locus YLR330W, strain CHS5, stronger effect = lower value 0.992 | locus YLR371W, strain rom2, stronger effect = lower value 0.982 | locus YLR418C, strain cdc73, stronger effect = lower value 0.906 | locus YML016C, strain PPZ1, stronger effect = lower value 0.994 | locus YML032C, strain rad52, stronger effect = lower value 1 | locus YML124C, strain tub3, stronger effect = lower value 1 | locus YMR078C, strain ctf18, stronger effect = lower value 0.983 | locus YMR223W, strain ubp8, stronger effect = lower value 0.99 | [2] 0.76 | locus YNL067W, strain RPL9B, stronger effect = lower value 0.991 | locus YNL233W, strain BNI4, stronger effect = lower value 0.984 | locus YNL250W, strain rad50, stronger effect = lower value 1.02 | locus YNL271C, strain bni1, stronger effect = lower value 0.998 | locus YNL298W, strain CLA4, stronger effect = lower value 1.01 | locus YNL307C, strain MCK1, stronger effect = lower value 0.991 | [3] 1 | locus YNR052C, strain pop2, stronger effect = lower value 0.99 | locus YOL012C, strain htz1 0.744 | locus YOL147C, strain pex11, stronger effect = lower value 1 | locus YOR061W, strain CKA2, stronger effect = lower value 0.997 | locus YOR069W, strain VPS5, stronger effect = lower value 0.996 | locus YOR136W, strain idh2, stronger effect = lower value 1.01 | locus YOR144C, strain elg1, stronger effect = lower value 1 | locus YOR184W, strain ser1, stronger effect = lower value 0.965 | locus YOR316C, strain cot1, stronger effect = lower value 1.01 | locus YPL055C, strain LGE1, stronger effect = lower value 1.01 | locus YPR119W, strain clb2, stronger effect = lower value 1 | locus YPR141C, strain kar3, stronger effect = lower value 0.992 | locus YPR163C, strain tif3, stronger effect = lower value 1 | locus YPR167C, strain met16, stronger effect = lower value 1 | strain wtn01, stronger effect = lower value 0.995

CC(=O)NC1C(O)OC(COS(=O)(=O)O)C(OC2OC(C(=O)O)C(OC3OC(CO)C(OC4OC(C(=O)O)C(O)C(O)C4OS(=O)(=O)O)C(OS(=O)(=O)O)C3NS(=O)(=O)O)C(O)C2OS(=O)(=O)O)C1O (stereo not given)
inactive: locus YAL021C, strain ccr4, stronger effect = lower value 0.991 | locus YAL026C, strain drs2, stronger effect = lower value 0.974 | locus YAL030W, strain snc1, stronger effect = lower value 0.988 | locus YBL061C, strain skt5, stronger effect = lower value 0.964 | locus YBR009C, strain hhf1, stronger effect = lower value 0.989 | locus YBR023C, strain chs3, stronger effect = lower value 0.971 | locus YBR171W, strain sec66, stronger effect = lower value 0.957 | locus YBR231C, strain swc5, stronger effect = lower value 0.991 | locus YBR279W, strain paf1, stronger effect = lower value 0.981 | locus YCL011C, strain gbp2, stronger effect = lower value 0.976 | locus YCL016C, strain dcc1, stronger effect = lower value 0.971 | locus YCL061C, strain MRC1, stronger effect = lower value 0.978 | locus YCL069W, strain vba3, stronger effect = lower value 0.976 | locus YCR088W, strain abp1, stronger effect = lower value 0.974 | locus YDL005C, strain med2, stronger effect = lower value 0.978 | locus YDL040C, strain nat1, stronger effect = lower value 0.973 | locus YDR001C, strain nth1, stronger effect = lower value 0.976 | locus YDR069C, strain doa4, stronger effect = lower value 0.978 | locus YDR137W, strain rgp1, stronger effect = lower value 0.92 | locus YDR159W, strain sac3, stronger effect = lower value 0.992 | locus YDR195W, strain ref2 0.965 | locus YDR297W, strain sur2, stronger effect = lower value 0.981 | locus YDR334W, strain swr1, stronger effect = lower value 0.96 | locus YDR335W, strain msn5, stronger effect = lower value 0.978 | locus YDR392W, strain spt3, stronger effect = lower value 0.979 | locus YEL003W, strain gim4, stronger effect = lower value 0.978 | locus YEL037C, strain rad23, stronger effect = lower value 0.978 | locus YEL061C, strain CIN8 (second series), stronger effect = lower value 0.976 | locus YER015W, strain faa2, stronger effect = lower value 0.986 | locus YER016W, strain bim1, stronger effect = lower value 0.982 | locus YER111C, strain swi4, stronger effect = lower value 0.968 | locus YER155C, strain BEM2 (second series), stronger effect = lower value 0.975 | locus YFR010W, strain ubp6, stronger effect = lower value 0.968 | locus YGL167C, strain pmr1, stronger effect = lower value 0.97 | locus YGL173C, strain kem1, stronger effect = lower value 0.966 | locus YGL227W, strain vid30, stronger effect = lower value 0.975 | locus YGL240W, strain doc1, stronger effect = lower value 0.996 | locus YGL253W, strain hxk2, stronger effect = lower value 0.994 | locus YHR013C, strain ard1, stronger effect = lower value 0.947 | locus YHR027C, strain rpn1, stronger effect = lower value 0.979 | locus YHR142W, strain chs7, stronger effect = lower value 0.957 | locus YJL092W, strain hpr5, stronger effect = lower value 0.976 | locus YJL095W, strain BCK1 (second series), stronger effect = lower value 0.979 | locus YJL115W, strain asf1, stronger effect = lower value 0.967 | locus YJL129C, strain trk1, stronger effect = lower value 0.986 | locus YJL154C, strain vps35, stronger effect = lower value 0.974 | locus YJL164C, strain tpk1, stronger effect = lower value 0.979 | locus YJL166W, strain qcr8, stronger effect = lower value 0.982 | locus YJL187C, strain SWE1, stronger effect = lower value 0.978 | locus YKL160W, strain elf1, stronger effect = lower value 0.976 | locus YKR026C, strain gcn3, stronger effect = lower value 0.978 | locus YKR091W, strain srl3, stronger effect = lower value 0.984 | locus YLL001W, strain dnm1, stronger effect = lower value 0.975 | locus YLL026W, stronger effect = lower value 0.981 | locus YLL041C, strain sdh2, stronger effect = lower value 0.982 | locus YLR027C, strain aat2, stronger effect = lower value 0.982 | locus YLR221C, strain rsa3, stronger effect = lower value 0.969 | locus YLR258W, strain gsy2, stronger effect = lower value 0.986 | locus YLR262C, strain YPT6 (second series), stronger effect = lower value 0.977 | locus YLR320W, strain mms22, stronger effect = lower value 0.977 | locus YLR342W, strain FKS1, stronger effect = lower value 0.98 | locus YLR357W, strain rsc2, stronger effect = lower value 0.964 | locus YLR370C, strain arc18, stronger effect = lower value 0.966 | locus YLR384C, strain iki3, stronger effect = lower value 0.963 | locus YML120C, strain ndi1, stronger effect = lower value 0.981 | locus YMR058W, strain fet3, stronger effect = lower value 0.987 | locus YMR125W, strain sto1, stronger effect = lower value 0.981 | locus YMR129W, stronger effect = lower value 0.983 | locus YMR205C, strain PFK2, stronger effect = lower value 0.982 | locus YMR231W, strain pep5, stronger effect = lower value 0.967 | locus YNL071W, strain lat1, stronger effect = lower value 0.983 | locus YNL209W, strain ssb2, stronger effect = lower value 0.975 | locus YNL248C, strain rpa49, stronger effect = lower value 0.98 | locus YNL322C, strain KRE1 (second series), stronger effect = lower value 0.989 | locus YNR049C, strain mso1, stronger effect = lower value 0.987 | locus YOR001W, strain rrp6, stronger effect = lower value 0.97 | locus YOR070C, strain gyp1, stronger effect = lower value 0.978 | locus YOR080W, strain dia2, stronger effect = lower value 0.969 | locus YOR083W, strain WHI5, stronger effect = lower value 0.986 | locus YOR106W, strain vam3, stronger effect = lower value 0.984 | locus YOR265W, strain rbl2, stronger effect = lower value 0.972 | locus YOR270C, strain vph1, stronger effect = lower value 0.952 | locus YOR290C, strain snf2, stronger effect = lower value 0.961 | locus YPL051W, strain arl3, stronger effect = lower value 0.977 | locus YPL078C, strain atp4, stronger effect = lower value 0.97 | locus YPL106C, strain sse1, stronger effect = lower value 0.97 | locus YPL240C, strain hsp82, stronger effect = lower value 0.982

O=c1onc2n1-c1cc(Br)ccc1OC2
active: locus YNL153C, strain GIM3, stronger effect = lower value 0.763
inactive: locus YAL013W, strain DEP1, stronger effect = lower value 0.994 | locus YAL040C, strain CLN3, stronger effect = lower value 0.991 | locus YCL061C, strain MRC1 (second series), stronger effect = lower value 1.01 | locus YDR363W, strain ESC2, stronger effect = lower value 0.995 | locus YER002W, strain NOP16, stronger effect = lower value 1 | locus YGR078C, strain PAC10, stronger effect = lower value 0.952 | [1] 1 | locus YMR263W, strain SAP30, stronger effect = lower value 1.01 | [2] 0.989 | locus YNL175C, strain NOP13, stronger effect = lower value 1 | locus YNL197C, strain WHI3, stronger effect = lower value 1.02 | locus YNL224C, strain SQS1, stronger effect = lower value 1 | [3] 0.998 | locus YOR083W, strain WHI5 (second series), stronger effect = lower value 0.882 | locus YPL241C, strain CIN2, stronger effect = lower value 1
